Screening results: PubChem, National Center for Advancing Translational Sciences (NCATS)
G9a block – qHTS Assay for Inhibitors of Histone Lysine Methyltransferase G9a. Potency, µM (titrated, usually from 102 µM), for inactives: at the top dose activity, negative = inhibition, most hits filed as inhibitors. actives 8.8% (n = 350,000). G9a H3K9 monomethylation, AlphaScreen, 2 h. Histone-lysine N-methyltransferase EHMT2 (Homo sapiens), Q96KQ7. AID 504332, 2011; note: % is set by controls: 0 for no effect and ±100 for the full control effect; nearly all actives have a fitted effect of over 75% in size
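Compounds were preincubated with 20 nM G9a for 15 min, after which biotinylated H3K9 peptide (500 nM) and SAM (20 uM) started a 2 h room-temperature reaction. Monomethylated product was quantified by antibody-based AlphaScreen chemiluminescence.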
JMJD2A Tudor – qHTS Assay for Inhibitors of JMJD2A-Tudor Domain; Lysine-specific demethylase 4A (Homo sapiens), O75164; AlphaScreen JMJD2A-Tudor / H3K4me3 peptide binding; Potency, µM (top dose mostly 114 µM), inactives show top-dose activity change, negative = inhibition, actives largely listed as inhibitors; actives 4.4% (n = 390,000); AID 504339, 2011; note: % is set by controls: 0 for no effect and ±100 for the full control effect; nearly all actives have a fitted effect of over 50% in size
PLK1 PBD inh – qHTS for Inhibitors of PLK1-PDB (polo-like kinase 1 - polo-box domain): Primary Screen; Potency, µM, for inactives: max response, negative = inhibition, usual class: inhibitors; actives 2.8% (n = 360,000); Plk1 PBD binding of FITC phosphopeptide, fluorescence polarization; note: series mostly up to about 57 µM; % is set by controls: 0 for no effect and ±100 for the full control effect; nearly all actives have a fitted effect of over 65% in size
Target sequence (P53350 whole entry, looked up, the tested form may be a part): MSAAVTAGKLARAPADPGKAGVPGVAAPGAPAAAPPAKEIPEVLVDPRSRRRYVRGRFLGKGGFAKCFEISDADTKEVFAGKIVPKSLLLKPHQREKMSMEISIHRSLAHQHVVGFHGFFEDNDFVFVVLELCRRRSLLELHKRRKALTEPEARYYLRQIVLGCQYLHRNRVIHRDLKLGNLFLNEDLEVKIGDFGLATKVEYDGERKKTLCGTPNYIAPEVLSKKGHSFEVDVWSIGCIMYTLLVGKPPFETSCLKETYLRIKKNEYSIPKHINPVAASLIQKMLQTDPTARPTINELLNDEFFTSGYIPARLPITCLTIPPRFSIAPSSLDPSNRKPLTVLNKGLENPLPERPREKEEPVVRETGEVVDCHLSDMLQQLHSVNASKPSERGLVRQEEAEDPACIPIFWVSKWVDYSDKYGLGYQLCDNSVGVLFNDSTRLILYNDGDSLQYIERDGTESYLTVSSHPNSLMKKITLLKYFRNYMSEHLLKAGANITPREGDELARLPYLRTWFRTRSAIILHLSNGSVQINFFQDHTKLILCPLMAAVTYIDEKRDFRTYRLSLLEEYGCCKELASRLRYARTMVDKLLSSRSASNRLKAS
HP1b binding inh – HTS for Inhibitors of HP1-beta Chromodomain Interactions with Methylated Histone Tails; Chromobox protein homolog 1 (Homo sapiens), P83916; AlphaScreen HP1-beta / biotin-H3K9me3 peptide binding; Potency, µM (highest dose often 114 µM), without a hit: at the top dose activity change, negative = inhibition, most hits filed as inhibitors; actives 0.56% (n = 390,000); AID 540317, 2011; note: nearly all actives have a fitted effect of over 70% in size
Target sequence (P83916 whole entry, looked up): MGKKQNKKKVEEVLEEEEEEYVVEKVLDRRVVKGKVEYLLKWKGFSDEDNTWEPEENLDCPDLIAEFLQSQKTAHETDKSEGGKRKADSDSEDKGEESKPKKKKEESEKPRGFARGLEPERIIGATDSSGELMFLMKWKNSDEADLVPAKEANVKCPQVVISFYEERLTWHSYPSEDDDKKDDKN
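HP1-beta protein (50 nM final) preincubated 30 min at room temperature with biotinylated H3(1-18)K9me3 peptide (50 nM) in PBS pH 7.4, 0.01% Tween-20, then compound added for 30 min. AlphaScreen streptavidin donor/nickel chelate acceptor beads (10 ug/mL final), 30 min dark, luminescence read.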
Sfp PPTase inh – qHTS Assay for Inhibitors of Bacillus subtilis Sfp phosphopantetheinyl transferase (PPTase). Potency, µM, without a hit: largest response in the series, negative = inhibition, usual class: inhibitors. Biochemical Sfp PPTase activity, qHTS. actives 3.5% (n = 310,000). AID 1490, 2009. 4'-phosphopantetheinyl transferase ffp (Bacillus subtilis), Q9F4F7;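 note: the enzyme is Sfp with the accession as filed and its product quenches rhodamine fluorescence; 0% = enzyme reaction without inhibitor and -100% = no enzyme wells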
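With Hepes-Na pH 7.6 buffer containing 10 mM MgCl2, Sfp (15 nM) modified BHQ-2-YbbR (12.5 uM) using rhodamine-CoA (5 uM). Two reads 30 minutes apart at 525/598 nm yielded each well's rate.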
BAZ2B block – qHTS Assay for Inhibitors of BAZ2B. Bromodomain adjacent to zinc finger domain protein 2B (Homo sapiens), Q9UIF8. AlphaScreen BAZ2B-H3K14Ac peptide displacement. Potency, µM (doses to about 114 µM), for the others: top-dose activity change, negative = inhibition, hits mostly inhibitors. actives 4.4% (n = 360,000); note: % is set by controls: 0 for no effect and ±100 for the full control effect; nearly all actives have a fitted effect of over 60% in size
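AlphaScreen luminescence quantifies BAZ2B engagement of H3K14Ac peptide; the protein and biotinylated peptide are both at 50 nM final, buffer PBS pH 7.4 with 0.01% Tween-20, all steps at room temperature.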
* hit, by the source's call; ? = inconclusive; . = no result shown; [ ] = another dose, or the depositor's remark. Hits are enriched below; roughly 12% of the tested compounds scored in any of these assays. Calls come from the whole dose curve; as a rule, active = well fitted curve in the direction sought with a large enough effect; inconclusive = small, poorly fitted or top-dose-only effect, or another doubt; inactive = no such curve, though single readings can be large; an effect the other way counts as inactive or inconclusive. Potency is the fitted concentration of half-maximal effect.

SMILES	G9a block	JMJD2A Tudor	PLK1 PBD inh	HP1b binding inh	Sfp PPTase inh	BAZ2B block
Cc1cccc(C(=O)NC2CCN(C(=O)Nc3ccccc3C)CC2)c1	-1.9%	0.7%	-11.3%	10.5%	5.2%	3.5%
N#Cc1c(NC(=O)c2cc(C3CC3)on2)sc2c1CCC2	39.8µM*	-31.2%	26.7µM*	-15.8%	?	-10.4%
O=C(NCC1CCCO1)c1ccc(NC(=O)c2cc(F)c(F)cc2Cl)cc1 (centres undefined)	-1.3%	-7.2%	-6.0%	37.2%	10.9%	-8.7%
COc1cc(OC)c(-c2nn3c(-c4cc(C)[nH]n4)nnc3s2)cc1OC	.	-19.2%[57.1 µM]	.	17.2%[57 µM]	.	.
CCCc1nc2ccccc2n2c(-c3cccc(C)c3)c3c(=O)n(C)c(=O)n(C)c3c12	18.4%[59 µM]	17.5%	.	62.0%	.	9.7%
COCCNC(C)C(=O)Nc1ccc(Br)cc1 (centres undefined)	11.2µM*	3.98µM*	-5.9%	-34.8%	-26.0%	50.1µM*
Cc1ccc(NC(=S)NNC(=O)c2nn(C)cc2Cl)cc1	35.5µM*	-9.1%	-8.0%	24.9%	11.2%	18.0%[57.1 µM]
Cc1nn(-c2ccccc2)c2c1C1(C(=O)N3c4c(cccc41)C(C)CC3(C)C)C(C#N)=C(N)O2 (centres undefined)	10µM*	?	?	-25.4%	-8.0%	?
O=C(/C=C/c1ccc(Br)cc1)NC(=S)NNC(=O)c1ccco1	?	-15.7%	-15.5%	12.5%	-2.5%	6.7%
CCn1c(SCC(=O)c2ccccc2)nc2sc3c(c2c1=O)CCN(C)C3	25.1µM*	?	-26.6%	-38.1%	50.1µM*	-38.9%
Cc1ccccc1NCc1nc2ccccc2n1C	7.6%	-20.7%	0.5%	38.1%	12.4%	-26.7%
COc1cc(C(=O)N(C(C)C)C2CCCCC2)cc(OC)c1OC	.	.	-0.7%	.	.	.
COc1ccc(Cl)cc1NC(=S)Nc1ccccc1C	.	14.1µM*	10.6µM*	-2.4%	-7.8%	-3.2%
CCSc1oc(-c2ccco2)nc1S(=O)(=O)c1ccc(F)cc1	3.98µM*	-14.7%	-7.2%	14.2%	-25.8%	3.2%
COc1c(C)cccc1C(=O)NC(=S)Nc1cccc2nsnc12	44.7µM*	-2.1%	-23.3%	36.1%	?	-20.7%
CCCN(CC(=O)Nc1ccccc1C)C(=O)c1ccc2ccccc2n1	-45.7%	0.0%	-0.5%	38.3%	.	-16.5%
OCCCN1CCN(CCOc2ccccc2-c2ccccc2)CC1	22.4%[59 µM]	-20.2%	-6.7%	38.4%	1.1%	2.8%
COc1cc(C2/C(=C(\O)c3ccc4c(c3)OCCO4)C(=O)C(=O)N2Cc2ccco2)cc(OC)c1OC (centres undefined)	50.1µM*	-15.8%	-3.9%	12.2%	?	-36.2%
C=CCN(CC=C)CCOc1cc(C)ccc1[N+](=O)[O-]	10µM*	?	-3.2%	28.2µM*	-13.4%	22.4µM*
COCCNC(=S)N/N=C(\C)c1ccc(C)c([N+](=O)[O-])c1	-3.5%[59 µM]	?	-0.4%	-2.2%	-1.3%	-32.5%
CN1CCN(c2nc3c(=O)[nH]c(N)nc3n2C2OC(CO)C(O)C2O)CC1 (centres undefined)	.	-9.9%	.	26.8%	.	.
O=C(CC(c1ccco1)C1CCCCC1=O)c1ccco1 (centres undefined)	56.2µM*	-25.7%	-7.1%	26.1%	-4.7%	?
Cc1oc(-c2cccc(Cl)c2)nc1CN1CCC(C(=O)NC2CC2)CC1	11.5%[59 µM]	-21.9%	21.2µM*	-19.4%	14.2%	1.3%
CCCCCCCCS(=O)c1sc2nc(C)cc(C)c2c1N (centres undefined)	?	-18.4%	?	40.7%	44.7µM*	-9.8%
O=C(CSc1ccccn1)Nc1ccc(N2CCOCC2)cc1	31.6µM*	?	?	-35.1%	0.1%	-24.9%
SMILES	G9a block	JMJD2A Tudor	PLK1 PBD inh	HP1b binding inh	Sfp PPTase inh	BAZ2B block
CC1=C(c2ccc(C)c(C)c2)S(=O)(=O)N=C1N1CCC(C(=O)Nc2cccc(F)c2)CC1	3.3%[59 µM]	-15.3%	.	?	.	-6.4%
O=C(C[n+]1cc(Br)cc2ccccc21)c1ccccc1	44.7µM*	?	-17.8%	7.6%	-7.1%	?
Nn1c(SC/C=C/c2ccccc2)nnc1-c1ccncc1	14.1µM*	?	-11.5%	20.1%	-6.4%	-7.1%
O=C(CN1CCN(c2ccccc2F)CC1)c1c[nH]c2ccc(F)cc12	?	-17.3%	-4.5%	12.8%	2.8%	2.1%
Cc1cccc(OCC(=O)Nc2ccccc2N2CCCCC2)c1	54.2%[59 µM]	66.9%	0.9%	191.1%	1.0%	52.1%
C#CCOCCOCCOCCNc1nc(N2CCOCC2)nc(N2CCN(C(=O)[C@H](CCCCN)n3cc(CCCC)nn3)CC2)n1	.	-20.3%	-11.2%	21.0%	.	.
O=C(Nc1nnc(S(=O)(=O)N2CCOCC2)s1)c1ccccc1	.	-24.6%	-22.3%	35.6%	-12.5%	-12.7%
Cn1c(CNC(=O)CNC(=O)c2ccc(C(C)(C)C)cc2)cc(=O)n(C)c1=O	-6.9%	-3.4%	-6.5%	25.4%	15.2%	-18.0%
COC(=O)c1ccc2c(=O)n(CCN3CCOCC3)c(SCC(=O)Nc3ccc(OC)cc3OC)nc2c1	1.2%[59 µM]	44.7µM*	2.3%	?	7.0%	-10.2%
N#Cc1c(-n2ncnc2-c2cccc(Br)c2)sc2c1CCCCC2	0.3%[59 µM]	?	.	-9.5%	.	-10.9%
COc1cccc(CNC(=O)CCC2CCCN(C(=O)c3ccc(OC)o3)C2)c1 (centres undefined)	.	-12.3%	-3.0%	30.5%	50.1µM*	-6.4%
O=C1CCC(C(=O)N2CCc3c(Cl)cccc3C2)CN1CCCN1CCOCC1 (centres undefined)	39.8µM*	-0.7%	2.1%	36.9%	13.9%	-12.2%
Cc1ccc(/C=C/C(=O)Nc2ccc3nc(N4CCC(C)CC4)cc(C)c3c2)cc1	4.7%[59 µM]	-30.0%	.	38.1%	.	0.1%
COc1ccc(C(=O)CCS(=O)(=O)c2ccc(C)cc2)cc1OC	-22.1%	-18.5%	11.9µM*	48.9%	3.8%	3.4%
CN1/C(=C\C(=O)Nc2ccc(F)cc2)C(C)(C)c2ccccc21	44.7µM*	-27.4%	0.3%	2.2%	0.2%	?
COCCn1c(=O)c(C)nc2cnc(Nc3ccccc3)nc21	1.1%[0.501 µM]	.	.	.	10.0%	.
Oc1nc(Nc2ccc(Cl)cc2Cl)sc1/C=C1\C=Nc2ccccc21	4.47µM*	?	-11.8%	?	?	?
COc1cc(C(C)=O)ccc1OCCN1CCC(Cc2ccccc2)CC1	?	1.58µM*	-8.6%	44.7µM*	-25.0%	31.6µM*
